PubChem BioAssay (NCATS)
Records with an inconclusive call do not appear. The source made the active and inactive calls. The call rests on the fitted dose curve; in most records, active means well fitted inhibition curve with a large enough effect; inconclusive means small, poorly fitted or top-dose-only effect; inactive means flat fitted curve, though single readings scatter.

Each compound was assayed against Tyrosyl-DNA phosphodiesterase 1 (Homo sapiens) (UniProt Q9NUW8) (assay: Confirmation Assay for Inhibitors of Tyrosyl-DNA Phosphodiesterase (TDP1) (AID 489007; further: nearly all actives have a fitted effect of over 40% in size)). Details: recombinant human TDP1 enzymatic activity, dose-response.
Tyrosyl-DNA phosphodiesterase 1 (Homo sapiens), sequence (Q9NUW8 whole entry, looked up): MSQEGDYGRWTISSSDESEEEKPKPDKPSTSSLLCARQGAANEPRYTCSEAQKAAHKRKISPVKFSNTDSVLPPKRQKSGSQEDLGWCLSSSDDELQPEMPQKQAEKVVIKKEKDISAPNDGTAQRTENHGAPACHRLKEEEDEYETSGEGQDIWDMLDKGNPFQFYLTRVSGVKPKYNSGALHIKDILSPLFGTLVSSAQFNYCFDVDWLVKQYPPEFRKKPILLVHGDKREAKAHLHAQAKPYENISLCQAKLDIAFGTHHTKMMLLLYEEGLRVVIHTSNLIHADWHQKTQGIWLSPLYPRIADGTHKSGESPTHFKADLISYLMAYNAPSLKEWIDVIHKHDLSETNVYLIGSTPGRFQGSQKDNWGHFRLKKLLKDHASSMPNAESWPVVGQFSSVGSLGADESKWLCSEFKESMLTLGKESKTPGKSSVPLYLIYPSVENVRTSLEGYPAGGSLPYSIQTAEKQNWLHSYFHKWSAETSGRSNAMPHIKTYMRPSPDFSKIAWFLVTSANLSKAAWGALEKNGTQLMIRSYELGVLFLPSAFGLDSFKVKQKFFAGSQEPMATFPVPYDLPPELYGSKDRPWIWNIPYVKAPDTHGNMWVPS
Summary of the method: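 Compounds are preincubated 15 min at room temperature with 1 nM recombinant human Tdp1. The reaction starts on adding 15 nM FITC-phosphotyrosine DNA substrate, runs 5 min, and is detected by AlphaScreen beads after 10 min.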
Potency means the concentration at half of the fitted maximal effect.

Potency, active:
CCN(CC)C(=O)COc1ccc2oc(-c3ccco3)cc(=O)c2c1 112 µM
O=C(O)C1C2C=CC(C2)C1C(=O)NCc1cccs1 (stereo not given) 31.6 µM
CC1=CCC(C(=O)O)C(C(=O)Nc2ccc(-c3nc4ccc(C)cc4s3)cc2)C1 (stereo not given) 31.6 µM
COc1ccccc1C1CN(c2ccccc2)N=C1c1cccs1 (stereo not given) 25.1 µM
Oc1ccc(/C=N/N2CCOCC2)c(O)c1O 100 µM
CC(C)CN(C(=O)COC(=O)c1cc2c(s1)CCC2)C1CCS(=O)(=O)C1 (stereo not given) 44.7 µM
O=C1C2C3C=CC(C3)C2C(=O)N1c1ncn[nH]1 (stereo not given) 31.6 µM
O=C(CSc1nc(NS(=O)(=O)c2ccccc2)cc(=O)[nH]1)Nc1ccc(Cl)cc1 22.4 µM
CCC(=O)c1ccc(CCCCCC(=O)O)s1 31.6 µM
Cc1ccc(CN2C(=O)N/C(=C/c3ccc(-c4ccc(C(=O)O)cc4)o3)C2=O)cc1 12.6 µM
O=C(O)C1CC=CCC1C(=O)Nc1ccccc1 (stereo not given) 14.1 µM
CCCCC[C@H](O)/C=C/[C@@H]1[C@@H](C/C=C\CCCC(=O)OC)[C@@H](O)C[C@H]1O 25.1 µM
O=C(O)C1Cc2ccccc2CN1C(=O)COc1ccc(Br)cc1 (stereo not given) 15.8 µM
CC(=O)c1ccc(S(=O)(=O)N2Cc3ccccc3CC2C(=O)O)cc1 (stereo not given) 15.8 µM
Cc1cc(C(=O)O)ccc1-c1ccc(/C=C2\NC(=O)N(Cc3ccc(F)cc3)C2=O)o1 4.47 µM
CSc1ccccc1NC(=O)c1noc2c1CCC2 126 µM
C=C1c2cccc(OC)c2O[C@H](C(=O)OCC)[C@@H]1CCCCCC 0.0251 µM
Cc1nc(S/C(=C\c2ccc(-c3ccc(C(=O)O)c(Cl)c3)o2)C(=O)O)n[nH]1 3.55 µM
Cc1cc(C=O)c(C)n1-c1cccc(C(=O)O)c1 7.94 µM
COc1ccc(CCNC(=O)c2ccc3nc(-c4ccco4)c(-c4ccco4)nc3c2)cc1OC 10 µM
Cc1ccc(C)n1-c1ccc(C(=O)O)cc1 0.794 µM
Cc1nnc(NC(=O)CSc2ccc(-c3ccco3)nn2)s1 14.1 µM
Cc1ccc(C(=O)O)cc1-c1ccc(/C=C2\SC(=O)N(CC(=O)Nc3ccccc3)C2=O)o1 6.31 µM
O=C(O)CCC(=O)N(Cc1cccs1)Cc1cccs1 112 µM
COC(=O)c1cc(NC(=O)c2ccc3c(c2)NC(=O)c2ccccc2S3)cc(C(=O)OC)c1 25.1 µM
C=C(C)C(=O)Nc1cccc(C2=NOC3(C2)C[C@H](C(N)=O)N(C(=O)COc2ccc(Cl)cc2)C3)c1 (stereo not given in full) 12.6 µM
Cc1nc(S/C(=C/c2ccc(OCc3ccc(C(=O)O)cc3)cc2)C(=O)O)n[nH]1 35.5 µM
CCN(c1ccccc1)S(=O)(=O)c1cc(C(=O)O)ccc1C 12.6 µM
C=CCc1cccc2cc(C(=O)Nc3ccc(S(=O)(=O)Nc4nnc(CC)s4)cc3)c(=O)oc12 15.8 µM
O=C(CCc1n[nH]c(=O)[nH]c1=O)N/N=C/c1ccco1 31.6 µM
CCCCNC(=O)COC(=O)c1ccc(Cl)c(S(=O)(=O)N2CCCC2)c1 100 µM
COc1ccc(-n2c(NC(=O)c3ccc(Br)o3)c(C#N)c3nc4ccccc4nc32)cc1 100 µM
O=C(O)c1ccc(-c2ccc(/C=C3\NC(=O)N(Cc4ccc(Cl)cc4)C3=O)o2)cc1 14.1 µM
CCn1c(SCc2nc3sc(C(=O)O)c(C)c3c(=O)[nH]2)nc2ccccc21 3.16 µM
O=C(COc1ccc2oc(-c3ccco3)cc(=O)c2c1)N1CCCCC1 79.4 µM
S=c1[nH]nc(-c2cccnc2)n1/N=C/c1ccc(Br)s1 63.1 µM
Cc1ccc(CNC(=O)CCS(=O)(=O)c2ccc(Br)cc2)cc1 12.6 µM
CCOc1ccc(N=Cc2c(C)[nH]n(-c3nc4ccccc4[nH]3)c2=O)cc1 31.6 µM
NC(=O)c1oc2ccccc2c1NC(=O)c1nc2ccccc2s1 15.8 µM
O=C(COC(=O)c1cc2c(s1)CCC2)Nc1ccc(F)cc1 12.6 µM
